Most compounds without a hit are left out; they make up all but 22% or so of the library.
CYP2C19 activ = human CYP2C19 activators, primary screen, biochemical, luminescence; recombinant CYP2C19, luciferin-H EGE luminescence; active compounds read high; 0 = fully inhibited enzyme, 1 = untreated enzyme; activation factor at 5 µM; 96,000 tested, under 10 active; AID 1025, 2008;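 active means activation factor of at least 2 at 5 µM in the primary screen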;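 further: 0 = wells with 2.5 mM tranylcypromine and 1 = vehicle-only wells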
CYP2C9 inhib = blockers of cytochrome P450 2C9 activity – biochemical, luminescence, ADME assay, primary screen. P11712. CYP2C9 Supersomes, luciferin-H conversion. inhibition, % at 5 µM. actives 20% (n = 96,000). AID 777, 2007;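 active means blocking of liver enzyme CYP2C9 beyond about 50% at 5 µM, limit read from the data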
Target sequence (P11712 whole entry, looked up): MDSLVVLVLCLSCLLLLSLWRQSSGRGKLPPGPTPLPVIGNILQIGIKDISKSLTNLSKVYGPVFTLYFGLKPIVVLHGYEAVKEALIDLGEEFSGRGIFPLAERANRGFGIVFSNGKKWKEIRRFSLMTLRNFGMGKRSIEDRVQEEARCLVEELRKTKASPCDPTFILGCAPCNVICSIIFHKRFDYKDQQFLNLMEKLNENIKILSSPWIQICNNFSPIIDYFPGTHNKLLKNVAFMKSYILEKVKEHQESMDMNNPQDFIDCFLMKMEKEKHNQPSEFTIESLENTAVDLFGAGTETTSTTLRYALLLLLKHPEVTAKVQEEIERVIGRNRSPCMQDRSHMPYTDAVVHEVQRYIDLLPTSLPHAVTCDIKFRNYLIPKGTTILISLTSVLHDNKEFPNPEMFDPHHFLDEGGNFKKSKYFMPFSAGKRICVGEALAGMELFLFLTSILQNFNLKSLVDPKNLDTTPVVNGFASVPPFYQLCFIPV
CYP2C9 act = human CYP2C9 activators, primary screen, biochemical, luminescence; recombinant CYP2C9, luciferin-H conversion; active compounds read high; factor 1 = untreated enzyme, 0 = blocked; AID 1024, 2008; Cytochrome P450 2C9 (Homo sapiens), P11712; actives 1.4% (n = 96,000); activation factor at 5 µM;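 active means activation factor of 2 or more for CYP2C9 at a 5 µM dose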;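 further: 0 = sulfaphenazole-blocked wells and 1 = vehicle-only wells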
Measles CPE = compounds protecting cells from measles virus cytopathic effect, primary screen, measles RdRp inhibitor project, single point, MLSMR library, absorbance; protection (pct of control), % at 4 µM; actives 1.5% (n = 140,000); Measles virus-infected cells, CPE protection; in the data active means protection mostly above about 24%, no sharp cut-off; inactive means mostly below about 26%
CYP2C19 inhib = blockers of cytochrome P450 2C19 activity – biochemical, luminescence, ADME assay, primary screen; P33261; CYP2C19 Supersomes, luciferin-H EGE luminescence, 30 min; inhibition, % at 5 µM; AID 778, 2007; actives 21% (n = 96,000);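 active means CYP2C19 inhibition above a set limit at 5 µM in the primary screen, cut at about 50% in these data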;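 further: plate controls were negative control wells for no effect and 2.5 mM tranylcypromine positive control for full effect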
Numbers without * were called inactive; . = no result given.

SMILES | CYP2C19 activ | CYP2C9 inhib | CYP2C9 act | Measles CPE | CYP2C19 inhib
Cc1cc(C)nc(SCC(=O)N/N=C/c2cccn2-c2ccc(O)cc2)n1 | 0.8 | 55* | 0.5 | 4 | 17
CCN(Cc1ccccc1)C(=O)CCCOc1ccccc1 | 0.3 | 15 | 0.9 | 4 | 73*
O=C1C(=O)c2ccc(-c3ccccc3)cc2-c2ccccc21 | . | . | . | 2 | .
CCCCn1c(SCC(=O)Nc2nnc(C)s2)nnc1-c1ccoc1C | 0.7 | 81* | 0.2 | 7 | 31
CC1Cc2cc(/C(O)=C3/C(=O)C(=O)N(CC4CCCO4)C3c3ccco3)ccc2O1 (configuration not stated) | 1.2 | -10 | 1.1 | 5 | -19
COC(=O)CSC1=C(C#N)C(c2ccsc2)CC(=O)N1 (configuration not stated) | . | . | . | 16 | .
CCOc1ccc(Nc2nc(NCCN3CCOCC3)nc(OC)n2)cc1 | 1 | 7 | 0.9 | 19 | 0
O/N=C/c1ccccc1OCc1ccc(Cl)cc1 | 0.5 | 69* | 0.3 | 15 | 52*
COc1cc(C(=O)Nc2ccc(NC(=O)c3ccco3)nc2)cc(OC)c1OC | 0.9 | 20 | 0.8 | 7 | 10
C=CCN(c1ccccc1)S(=O)(=O)c1ccc(Cl)c(C(=O)OCC(=O)c2[nH]c(C)c(C(C)=O)c2C)c1 | . | . | . | 11 | .
Cc1ccccc1-n1c(Cn2c(=O)sc3ccccc32)nnc1SC(C)C | . | . | . | 16 | .
CCNS(=O)(=O)c1ccc(NC(=O)c2cc(C(F)(F)F)nn2C)cc1 | 0.9 | 18 | 0.8 | 101* | 12
CCCn1c(SCC(=O)Nc2nnc(C)s2)nnc1-c1ccoc1C | 0.6 | 66* | 0.3 | 22 | 42
CC(C)(C)n1nc2c(c1NC(=O)Cc1ccc(F)cc1)CSC2 | 0.4 | 68* | 0.3 | 1 | 64*
CN=C(Nc1ccc2c(c1)OCO2)SC1CC(=O)N(c2ccccc2)C1=O (configuration not stated) | . | . | . | 24 | .
Cc1ccc(-c2nc(N)sc2-c2ccccc2)cc1C | . | . | . | 3 | .
CCc1cn(S(=O)(=O)c2ccccc2OC)nc1N | 0.5 | -80 | 1.8 | 33 | 50*
CCOC(=O)c1c(N)sc2c1CCSC2 | 0.9 | 16 | 0.8 | 5 | 11
COc1cccc(-n2nc(-c3ccnn3-c3ccc(F)cc3)c(=O)n(C)c2=O)c1 | 0.3 | 80* | 0.2 | 7 | 67*
Cc1nn(-c2ccccc2)c(Cl)c1C(=O)Nc1c(C)n(C)n(-c2ccccc2)c1=O | 1 | 8 | 0.9 | 7 | -3
Cn1c(COc2ccc(Cl)cc2)nnc1SCC(=O)Nc1ccc2c(c1)CCC2 | . | . | . | 10 | .
O=C(Cc1ccccc1)NC1CCN(S(=O)(=O)c2cccc(F)c2)CC1 | 0.3 | 9 | 0.9 | 5 | 73*
Nc1cc(C(=O)O)ccc1N1CCCCCC1 | 1.1 | -11 | 1.1 | 6 | -5
COC(=O)c1cc(Br)c(=O)n(Cc2ccco2)c1 | 0.8 | 25 | 0.8 | 37* | 23
CCCCSc1nnc(-c2c[nH]c3ccccc23)n1C | 0.4 | -1 | 1 | 6 | 56*
SMILES | CYP2C19 activ | CYP2C9 inhib | CYP2C9 act | Measles CPE | CYP2C19 inhib
O=C1c2ccccc2C(=O)c2cc(NC(=O)C3CC3)ccc21 | . | . | . | 8 | .
COc1cc(S(=O)(=O)NCc2ccc3c(c2)OCO3)ccc1Cl | 0 | 30 | 0.7 | 13 | 100*
O=C(Nn1c(C2CCCCC2)nc2ccccc2c1=O)c1ccc([N+](=O)[O-])cc1Cl | . | . | . | 7 | .
COC(=O)C1=C(C)N=C2SCCC(=O)N2C1c1ccc(C(=O)OC)cc1 (configuration not stated) | 0.1 | 55* | 0.5 | 3 | 88*
Cn1cnnc1Sc1ccc(C(=O)NCCC(c2ccccc2)c2ccccc2)cc1[N+](=O)[O-] | . | . | . | 11 | .
CCC(Sc1nc2ccccc2c2nc3ccccc3n12)C(=O)NCc1ccco1 (configuration not stated) | 0.9 | 78* | 0.2 | 5 | 6
Cn1c(Cc2cccc3ccccc23)nnc1SCc1ccc([N+](=O)[O-])cc1 | . | . | . | 5 | .
Cc1ccc(NC(=O)NCCCc2ccccc2)cc1 | 0.4 | 24 | 0.8 | 4 | 59*
C=CCNC(=O)c1cc(-c2ccc(Br)cc2)on1 | 1.1 | -2 | 1 | 63* | -14
CC(C)n1c(C(=O)OCC(=O)NCc2ccc3c(c2)OCO3)cc2sccc21 | 0.6 | 86* | 0.1 | 3 | 42
N#CC1=C(N)C2=C(N3CCCCC3)CCCC2C1(C#N)C#N (configuration not stated) | 0.9 | 51* | 0.5 | 7 | 14

High-throughput results (PubChem)
